High-throughput results as filed in PubChem BioAssay.
TDP1 cell CPT = growth inhibition of DT40 Tdp1-/-;hTDP1 cells with camptothecin (screen for TDP1 inhibitors). chicken DT40 Tdp1-/-;hTDP1 cells + 20 nM CPT, ATP luminescence, 48 h. Potency, µM (highest dose often 46.2 µM), inactives show at the top dose activity change, negative = growth inhibition, most hits filed as inhibitors. actives 12% (n = 420,000); also: potency is read from the fitted curve at half-maximal effect; % is scaled to controls: 0 for no effect and ±100 for the full control effect; nearly all actives have a fitted effect of over 55% in size
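Chicken DT40 Tdp1-/- cells stably complemented with human TDP1 were seeded at 400 cells/well in medium containing 20 nM camptothecin, exposed to pin-transferred compounds, and grown at 37 °C for at least 48 hr. Viability was read as ATP luminescence.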
HepG2 tox = counter-screen for TGF-b inhibitors: cytotoxicity in HepG2 cells. Potency, µM (top dose mostly 46.1 µM), without a hit: top-dose activity change, negative = cytotoxicity, hits mostly cytotoxic. AID 588856. HepG2 CAGA-GFP viability, ATP luminescence, 18 h. actives 0.76% (n = 410,000); also: potency is read from the fitted curve at half-maximal effect
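CellTiter-Glo luminescence gave cytotoxicity after 18 hours at 37 degrees C. The cells were HepG2 CAGA-GFP in 1% FBS DMEM, stimulated with 500 pg/mL TGF-beta after compound addition. %Activity was normalised to no-cell wells (complete cell-killing) and DMSO (no toxicity), and curves were fitted and classified.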
IL-1B inflam inh = inhibitors of inflammasome signaling (IL-1 beta secretion) | THP-1 LPS/ATP IL-1B secretion, AlphaLISA, 16 h; active compounds read low | activity change, % at 57.5 µM | actives 4.7% (n = 360,000) | AID 743279; in the data active = activity change below about -50%; inconclusive = mostly about -30% to -49%; also: % is scaled to controls: 0 for no effect and ±100 for the full control effect
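Secreted IL-1B measured by AlphaLISA bead assay after 16 h compound exposure of THP-1 cells; compounds (final up to 57.5 uM) added 1 h before LPS (250 ng/mL) and ATP (1.25 mM) stimulation; lower signal means less secretion.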
DT40 TDP1 no CPT = qHTS for Inhibitors of human tyrosyl-DNA phosphodiesterase 1 (TDP1): qHTS in cells in absence of CPT | DT40 Tdp1-/- hTDP1 cells, no CPT, ATP luminescence, 48 h | Potency, µM (doses to about 46.2 µM), inactives show at the highest dose activity change, negative = growth inhibition, most hits filed as inhibitors | actives 15% (n = 420,000) | AID 686978, 2013; also: potency is read from the fitted curve at half-maximal effect; % is scaled to controls: 0 for no effect and ±100 for the full control effect; nearly all actives have a fitted effect of over 55% in size
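No-CPT arm: Tdp1-/-;hTDP1 DT40 cells (400/well) plus compounds, incubated ≥48 hr at 37 °C. Readout CellTiter-Glo luminescence.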
TGFb SMAD3 inh = blocks TGF-b signaling; Potency, µM (series often up to 46.1 µM), without a hit: top-dose activity, negative = inhibition, usual class: inhibitors; HepG2 CAGA-GFP TGF-b/SMAD3 reporter, GFP fluorescence, 18 h; TGF-beta stimulated, 500 pg/mL final; AID 588855; actives 1.2% (n = 410,000); also: potency is read from the fitted curve at half-maximal effect; % is scaled to controls: 0 for no effect and ±100 for the full control effect; nearly all actives have a fitted effect of over 65% in size
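HEPG2 CAGA-GFP cells (1000/well, DMEM with 1% FBS) were pre-incubated 2 h at 37 degrees C, given compound by pin tool, then stimulated with TGF-beta at 500 pg/mL final for 18 h before per-cell GFP fluorescence imaging.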
TDP1 inh = blocks human tyrosyl-DNA phosphodiesterase 1; recombinant TDP1, AlphaScreen DNA substrate cleavage; Potency, µM (series often up to 130 µM), for inactives: top-dose activity change, negative = inhibition, actives largely listed as inhibitors; actives 0.28% (n = 350,000); Q9NUW8; also: potency is read from the fitted curve at half-maximal effect; % is scaled to controls: 0 for no effect and ±100 for the full control effect; nearly all actives have a fitted effect of over 40% in size
Target sequence (Q9NUW8 whole entry, looked up): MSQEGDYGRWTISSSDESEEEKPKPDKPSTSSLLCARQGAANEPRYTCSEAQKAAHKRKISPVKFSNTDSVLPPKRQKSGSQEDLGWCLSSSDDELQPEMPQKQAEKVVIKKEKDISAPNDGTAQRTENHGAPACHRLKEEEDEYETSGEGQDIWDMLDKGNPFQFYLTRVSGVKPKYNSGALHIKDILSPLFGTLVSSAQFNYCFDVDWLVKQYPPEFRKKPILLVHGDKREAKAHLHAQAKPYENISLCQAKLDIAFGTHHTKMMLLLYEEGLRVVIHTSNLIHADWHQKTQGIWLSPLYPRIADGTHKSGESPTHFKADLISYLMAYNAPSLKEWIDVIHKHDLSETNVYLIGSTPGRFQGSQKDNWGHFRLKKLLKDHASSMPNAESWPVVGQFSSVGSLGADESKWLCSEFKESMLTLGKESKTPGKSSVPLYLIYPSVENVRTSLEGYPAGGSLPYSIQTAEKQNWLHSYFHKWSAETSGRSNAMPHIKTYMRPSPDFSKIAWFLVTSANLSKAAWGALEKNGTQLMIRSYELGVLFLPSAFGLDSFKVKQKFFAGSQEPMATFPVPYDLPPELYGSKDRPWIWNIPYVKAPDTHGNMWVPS
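Recombinant E. coli-expressed Tdp1 (1 nM) preincubated with compound 15 min at RT, then 5'-biotin/3'-phosphotyrosine-FITC DNA substrate (15 nM) added for 5 min. AlphaScreen beads (10 ug/ml) added, 10 min RT; tyrosine-FITC cleavage read as signal loss.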
The depositor's hits bear a star; ? = inconclusive; / = no result given; [ ] = remark or other dose. In the library only some 19% were active in any assay of this set; here they are far more common. Unless noted, calls follow the shape of the dose curve; as a rule, active = well fitted curve in the direction sought with a large enough effect; inconclusive = small, poorly fitted or top-dose-only effect, or another doubt; inactive = no such curve, though single readings can be large; an effect the other way counts as inactive or inconclusive.

SMILES	TDP1 cell CPT	HepG2 tox	IL-1B inflam inh	DT40 TDP1 no CPT	TGFb SMAD3 inh	TDP1 inh
CCCCSc1nc(C)cc(C)c1S(=O)(=O)c1ccccc1C	18.4µM*	3.5%	18.7	?	?	/
Cc1ccc(CNC(=O)C2c3ccccc3C(=O)N(C)C2c2c[nH]c3ccccc23)o1 (stereo not given)	20.6µM*	11.7%	-4.7	14.6µM*	0.0%	4.1%
CC(C)(C)c1ccc(C(=O)CCCSC2=C(C#N)C(c3ccco3)C3=C(CCCC3=O)N2)cc1 (stereo not given)	16.4µM*	-5.5%	-11.1	9.2µM*	-22.2%	3.1%
COc1ccc(C(=O)Nc2cccc(S(=O)(=O)N3CCCC3)c2)cc1S(=O)(=O)N1CCOCC1	?	-6.7%	6.7	?	-3.4%	-0.6%
CCOc1cc(-c2nc(-c3ccc(-c4ccccc4)nc3OCC)no2)cc(OCC)c1OCC	?	-9.7%	/	?	-3.0%	0.0%
CCOC(=O)c1ccc(N2C(=O)c3n[nH]c(-c4cccs4)c3C2c2ccc(C)cc2)cc1 (stereo not given)	1.0%	-14.9%	/	-2.2%	25.0%	2.3%
CCOc1cc(C(=O)NCc2nc(-c3cccc(C)c3)no2)cc(OCC)c1OCC	-5.7%	-12.7%	/	-22.4%	-11.9%	6.1%
Cc1ccc(S(=O)(=O)N2CCCCC2)cc1NC(=O)C1CCCO1 (stereo not given)	9.5%	-16.6%	0.3	-14.5%	-0.2%	2.6%
COCCNC(=O)C1Cc2c(ccc3ccccc23)O1 (stereo not given)	2.0%	3.7%	19.8	-7.5%	-8.4%	2.7%
CN(Cc1ccccc1)C(=O)COC(=O)c1cc2ccccc2oc1=O	-13.7%	-5.8%	7.2	4.2%	0.2%	1.3%
CCc1cccc(C)c1NC(=O)Cn1cc2c(n1)CCCC2	?	-1.0%	/	?	5.4%	5.1%
Cc1cccc(N2CCc3c2nc2ccc(Br)cc2c3N)c1	?	-92.0%	-94.1*	?	?	0.0%
CCC(=O)Nc1cccc(C(=O)N(Cc2ccccc2)Cc2ccccc2)c1	?	-8.8%	2.6	?	-15.1%	/
O=C(CCc1ccccc1)NC1(Cc2ccccc2)CCN(CCc2cccs2)C1=O (stereo not given)	?	-15.0%	?	?	?	0.0%
NC(=S)N/N=C/c1ccccc1O	?	-25.6%	5.5	?	-4.4%	9.4%
CC(C)(C)OC(=O)N1CC23CC(c4ccc(F)cc4)C(CC2S1(=O)=O)O3 (stereo not given)	/	0.0%	/	/	-4.9%	5.0%
CCCC1/C(=N/O)CC(c2ccccc2)NC1c1ccccc1 (stereo not given)	?	-8.2%	-97.8*	4.11µM*	-10.6%	-1.1%
CCOC(=O)CC(=O)CSc1nc2ccc(C)cc2cc1C#N	1.16µM*	-3.7%	6.3	0.731µM*	-1.3%	-2.3%
COc1ccccc1C(=O)N1CCN(C(=O)c2oc3c(C)c(C)ccc3c2C)CC1	?	-31.4%	-27.4	16.4µM*	-27.2%	/
CCOC1=C2CN(S(=O)(=O)c3ccc(C)cc3)[C@H](c3cccc4ccccc34)C[C@H]2C(C#N)(C#N)C(C#N)(C#N)C1	4.11µM*	-43.1%	-26.3	5.8µM*	?	/
Cc1ccc(-n2c(SCc3ccccc3)nc3c([nH]c4ccccc43)c2=O)cc1	-26.5%	-1.4%	/	-4.8%	1.8%	5.5%
CCc1ccc(CNC(=O)c2ccc(-n3c(C)cc4c3CCC(C)C4)cc2)cc1 (stereo not given)	16.4µM*	-31.1%	/	20.6µM*	0.7%	9.9%
CN(C(=O)c1ccc(NC(=O)Cc2cccc(NC(=O)C3CCCN(C(=O)C4CCCCC4)C3)c2)cc1)C1CCCC1 (stereo not given)	20.6µM*	-25.7%	13.4	?	-23.4%	4.8%
